Results taken from PubChem BioAssay (EPA / NIEHS).
The source made the active and inactive calls. Rule for the calls: active = hit-call score of the fitted dose curve at least 0.9, where 1 is the maximum; inactive = score below 0.9.

Assays:
[1] = biological target: CCAAT/enhancer-binding protein beta (Homo sapiens) (UniProt P17676); assay: ATG_C_EBP_CIS: Attagene CIS-FACTORIAL HepG2 Assay for human CCAAT/Enhancer Binding Protein (C/EBP) beta (AID 2282927); details: HepG2 Attagene cis-factorial transcription factor reporter; actives raise or lower the signal
Sequence of CCAAT/enhancer-binding protein beta (Homo sapiens) (P17676 whole entry, looked up): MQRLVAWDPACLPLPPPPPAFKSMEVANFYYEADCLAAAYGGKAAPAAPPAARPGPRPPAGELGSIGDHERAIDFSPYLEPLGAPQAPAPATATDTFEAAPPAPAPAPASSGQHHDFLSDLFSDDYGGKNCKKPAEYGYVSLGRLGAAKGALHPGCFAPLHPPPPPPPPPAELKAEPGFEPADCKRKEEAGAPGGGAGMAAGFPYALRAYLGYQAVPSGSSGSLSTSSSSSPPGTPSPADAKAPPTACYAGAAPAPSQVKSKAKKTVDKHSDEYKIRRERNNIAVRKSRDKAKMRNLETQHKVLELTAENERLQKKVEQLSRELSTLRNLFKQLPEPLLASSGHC
Summary of the method: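 RT-PCR/capillary electrophoresis fluorescence of reporter mRNA, 24 h post-dose, in HepG2 cells carrying transfected cis-promoter reporter units. Bidirectional curve fitting against DMSO baseline captures gain or loss of signal.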

[2] = ATG_CMV_CIS: Attagene CIS-FACTORIAL HepG2 Assay for human CMV (Internal Marker) (AID 2282928); details: HepG2 CMV promoter reporter, transcription factor profiling; actives raise or lower the signal;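 note: endpoint acts as a background internal control marker rather than a target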
Summary of the method: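 24 h chemical treatment, HepG2 with transient multi-reporter transfection; RNA → oligo(dT) RT → PCR → 6-FAM extension → HpaI digest → CE fluorescence. Bidirectional fit, DMSO negative control.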

[3] = ATG_DR4_LXR_CIS: Attagene CIS-FACTORIAL HepG2 Assay for human Liver X Receptor (LXR), DR4 submotif (AID 2282929); details: HepG2 Attagene DR4 cis-reporter, mRNA transcription; actives raise or lower the signal
Summary of the method: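 Total RNA from 24 h-treated, MRTU-transfected HepG2 cells underwent reverse transcription, PCR, fluorescent primer extension and restriction digestion before capillary electrophoresis. Both increases and decreases in reporter signal were fitted against DMSO.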

[4] = biological target: Aryl hydrocarbon receptor (Homo sapiens) (UniProt P35869); assay: ATG_Ahr_CIS: Attagene CIS-FACTORIAL HepG2 Assay for human Aryl Hydrocarbon Receptor (Ahr) (AID 2282930); details: HepG2 AhR cis-factorial reporter transcription; actives raise or lower the signal
Sequence of Aryl hydrocarbon receptor (Homo sapiens) (P35869 whole entry, looked up): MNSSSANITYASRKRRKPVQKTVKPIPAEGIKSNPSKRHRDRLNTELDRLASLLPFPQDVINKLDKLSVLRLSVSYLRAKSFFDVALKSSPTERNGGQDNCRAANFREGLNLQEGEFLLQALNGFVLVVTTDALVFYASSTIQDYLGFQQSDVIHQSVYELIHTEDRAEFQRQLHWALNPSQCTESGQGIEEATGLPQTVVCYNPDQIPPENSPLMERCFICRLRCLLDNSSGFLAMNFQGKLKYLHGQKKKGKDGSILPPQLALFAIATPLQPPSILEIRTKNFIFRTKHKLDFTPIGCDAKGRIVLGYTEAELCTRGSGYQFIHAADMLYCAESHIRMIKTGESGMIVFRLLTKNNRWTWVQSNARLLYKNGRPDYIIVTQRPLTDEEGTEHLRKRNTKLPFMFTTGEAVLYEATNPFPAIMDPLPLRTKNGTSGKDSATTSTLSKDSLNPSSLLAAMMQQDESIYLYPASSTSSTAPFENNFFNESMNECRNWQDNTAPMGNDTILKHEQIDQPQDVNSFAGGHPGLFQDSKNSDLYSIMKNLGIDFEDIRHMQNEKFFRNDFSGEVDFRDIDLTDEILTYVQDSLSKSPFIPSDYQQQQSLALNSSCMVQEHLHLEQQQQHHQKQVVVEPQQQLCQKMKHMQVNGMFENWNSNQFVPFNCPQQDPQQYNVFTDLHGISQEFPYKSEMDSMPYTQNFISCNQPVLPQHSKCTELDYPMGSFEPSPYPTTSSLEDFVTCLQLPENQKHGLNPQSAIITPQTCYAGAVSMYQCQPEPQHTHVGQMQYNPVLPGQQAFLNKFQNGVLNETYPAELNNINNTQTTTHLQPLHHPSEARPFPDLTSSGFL
Summary of the method: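 HepG2 cells transiently transfected with cis-element-driven multiplexed reporter transcription units; endogenous transcription factor activity measured as reporter mRNA 24 h after dosing. RT-PCR, 6-FAM labelling, HpaI digestion, capillary electrophoresis; bidirectional fitting versus DMSO baseline.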

[5] = ATG_AP_1_CIS: Attagene CIS-FACTORIAL HepG2 Assay for human Activator Protein 1 (AP-1) (AID 2282931); details: HepG2 Attagene cis-factorial AP-1 reporter mRNA; actives raise or lower the signal
Summary of the method: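 HepG2, transient cis-reporter transfection; 24 h; readout RT-PCR/CE fluorescence; DMSO baseline, gain and loss fitted.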

[6] = ATG_AP_2_CIS: Attagene CIS-FACTORIAL HepG2 Assay for human Activator Protein 2 (AP-2) (AID 2282932); details: HepG2 AP-2 cis-reporter, Attagene transcription factor profiling; actives raise or lower the signal
Summary of the method: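 Cells (HepG2) transfected with promoter-driven reporter constructs, treated 24 h. Total RNA reverse-transcribed, reporter cDNA PCR-amplified, FAM-labelled by primer extension, digested, resolved by capillary electrophoresis. Activity fitted both directions versus DMSO.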

[7] = ATG_BRE_CIS: Attagene CIS-FACTORIAL HepG2 Assay for human Bone Morphogenetic Protein (BMP) Response Element (BRE) (AID 2282933); details: HepG2 BMP response element reporter, Attagene transcription factor profiling; actives raise or lower the signal
Summary of the method: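 Gain- or loss-of-signal was derived by bidirectional fitting against DMSO controls. The signal came from reporter mRNA, measured by RT-PCR and capillary electrophoresis, in HepG2 cells transiently carrying multiple reporter units and dosed for 24 h.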

[8] = biological target: Retinoic acid receptor alpha (Homo sapiens) (UniProt P10276); assay: ATG_DR5_RAR_CIS: Attagene CIS-FACTORIAL HepG2 Assay for human Retinoic Acid Receptor Alpha (RARE), DR5 submotif (AID 2282934); details: HepG2 Attagene cis-factorial RARE DR5 reporter, mRNA; actives raise or lower the signal;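 for AC50: reporter responds to endogenous RAR alpha beta and gamma in HepG2 not RARA alone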
Sequence of Retinoic acid receptor alpha (Homo sapiens) (P10276 whole entry, looked up): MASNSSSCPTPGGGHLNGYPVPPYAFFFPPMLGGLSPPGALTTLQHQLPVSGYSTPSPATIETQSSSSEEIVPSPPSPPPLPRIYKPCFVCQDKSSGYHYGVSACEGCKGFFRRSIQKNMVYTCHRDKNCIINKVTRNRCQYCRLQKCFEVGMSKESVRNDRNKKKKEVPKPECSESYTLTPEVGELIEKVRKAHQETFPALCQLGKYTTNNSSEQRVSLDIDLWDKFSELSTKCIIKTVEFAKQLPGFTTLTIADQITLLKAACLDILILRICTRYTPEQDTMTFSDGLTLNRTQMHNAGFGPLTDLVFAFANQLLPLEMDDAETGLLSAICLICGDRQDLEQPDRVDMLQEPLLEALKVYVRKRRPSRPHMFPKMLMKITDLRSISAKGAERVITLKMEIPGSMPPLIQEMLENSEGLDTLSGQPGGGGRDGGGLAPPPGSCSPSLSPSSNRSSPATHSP
Summary of the method: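 HepG2 cells transiently transfected with multiplexed reporter units under cis (DR5 RARE) promoters, so endogenous transcription factor activity is measured. After 24 h compound exposure, reporter mRNA is quantified by RT-PCR with fluorescent labelling and capillary electrophoresis; bidirectional fitting versus DMSO.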

[9] = biological target: Transcription factor E2F1 (Homo sapiens) (UniProt Q01094); assay: ATG_E2F_CIS: Attagene CIS-FACTORIAL HepG2 Assay for human E2F Transcription Factor 1 (AID 2282935); details: HepG2 Attagene cis-reporter, E2F reporter RNA transcripts; actives raise or lower the signal
Sequence of Transcription factor E2F1 (Homo sapiens) (Q01094 whole entry, looked up): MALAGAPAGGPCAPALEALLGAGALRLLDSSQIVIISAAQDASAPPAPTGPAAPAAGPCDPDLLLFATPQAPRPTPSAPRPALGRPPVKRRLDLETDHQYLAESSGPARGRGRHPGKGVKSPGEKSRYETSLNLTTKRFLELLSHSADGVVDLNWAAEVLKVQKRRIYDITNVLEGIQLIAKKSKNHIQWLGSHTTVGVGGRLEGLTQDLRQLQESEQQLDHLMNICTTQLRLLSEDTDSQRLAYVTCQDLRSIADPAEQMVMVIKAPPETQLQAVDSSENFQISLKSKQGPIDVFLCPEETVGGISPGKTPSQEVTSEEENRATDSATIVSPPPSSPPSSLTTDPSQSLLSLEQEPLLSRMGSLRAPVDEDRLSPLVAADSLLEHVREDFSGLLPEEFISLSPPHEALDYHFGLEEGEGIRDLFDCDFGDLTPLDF
Summary of the method: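 First, HepG2 cells were transfected with reporter transcription units. Next, they were dosed for 24 h. Then RNA was isolated, converted to cDNA, PCR-amplified, FAM-labeled, HpaI-digested and analyzed by capillary electrophoresis.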

[10] = ATG_E_Box_CIS: Attagene CIS-FACTORIAL HepG2 Assay for human Enhancer Box (E-box) (AID 2282936); details: HepG2 E-box cis-reporter transcription, actives raise or lower the signal
Summary of the method: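 Endogenous transcription factor activity was sensed in human HepG2 liver cells through transfected cis-promoter reporter units. After 24 h of dosing, total RNA was reverse-transcribed and reporter cDNA resolved by capillary electrophoresis.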

[11] = ATG_M_61_CIS: Attagene CIS-FACTORIAL HepG2 Assay for M61 Transcription Factor (Internal Marker) (AID 2282937); details: HepG2 Attagene CIS-FACTORIAL M61 internal marker reporter; actives raise or lower the signal
Summary of the method: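 Transfect HepG2 with MRTUs; dose 24 h; isolate RNA; reverse-transcribe with DNase I treatment; PCR-amplify, FAM-label and cut with HpaI for 2 h at 37 C; resolve by CE. Bidirectional fitting against DMSO.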

[12] = ATG_EGR_CIS: Attagene CIS-FACTORIAL HepG2 Assay for human Early Growth Response 1 (EGR1) (AID 2282938); details: HepG2 Attagene CIS-FACTORIAL EGR reporter mRNA; actives raise or lower the signal
Summary of the method: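 After a 24 h treatment of transiently transfected HepG2 cells, total RNA was reverse-transcribed and reporter sequences PCR-amplified, labelled and run on capillary electrophoresis. Reporters sit under cis-regulatory promoters sensing endogenous factors.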

[13] = ATG_M_19_CIS: Attagene CIS-FACTORIAL HepG2 Assay for M19 Transcription Factor (Internal Marker) (AID 2282939); details: HepG2 Attagene CIS-FACTORIAL M19 internal marker reporter; actives raise or lower the signal
Summary of the method: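 Following a 24 h exposure, RNA from transfected HepG2 cells was reverse-transcribed, PCR-amplified with reporter-specific primers, end-labelled with 6-FAM and HpaI-digested before capillary separation. Values represent gain or loss versus DMSO.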

[14] = ATG_Ets_CIS: Attagene CIS-FACTORIAL HepG2 Assay for human Erythroblast Transformation Specific (ETS) (AID 2282941); details: HepG2 ETS cis-reporter transcription, actives raise or lower the signal
Summary of the method: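 Cis-regulated reporter mRNA induction in HepG2 (transient transfection), 24 h exposure, RT-PCR plus capillary electrophoresis detection; DMSO serves as negative control and baseline.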

[15] = biological target: Hepatocyte nuclear factor 3-beta (Homo sapiens) (UniProt Q9Y261); assay: ATG_FoxA2_CIS: Attagene CIS-FACTORIAL HepG2 Assay for human Forkhead box A2 (FOXA2) (AID 2282942); details: HepG2 cis-reporter transcription factor activity, 24 h; actives raise or lower the signal
Sequence of Hepatocyte nuclear factor 3-beta (Homo sapiens) (Q9Y261 whole entry, looked up): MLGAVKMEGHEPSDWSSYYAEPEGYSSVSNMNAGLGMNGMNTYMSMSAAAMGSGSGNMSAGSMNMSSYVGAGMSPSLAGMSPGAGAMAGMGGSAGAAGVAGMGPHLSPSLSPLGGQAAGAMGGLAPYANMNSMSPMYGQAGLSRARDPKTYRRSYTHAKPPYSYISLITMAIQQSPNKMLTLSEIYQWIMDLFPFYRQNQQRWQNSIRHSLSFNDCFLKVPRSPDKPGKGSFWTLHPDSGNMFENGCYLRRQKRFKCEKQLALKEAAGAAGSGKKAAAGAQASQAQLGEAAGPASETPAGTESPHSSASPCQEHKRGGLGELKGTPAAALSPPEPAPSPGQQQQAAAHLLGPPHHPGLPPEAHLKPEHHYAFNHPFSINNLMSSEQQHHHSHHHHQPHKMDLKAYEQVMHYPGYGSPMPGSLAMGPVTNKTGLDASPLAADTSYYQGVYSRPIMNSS
Summary of the method: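 24 h dosing of HepG2 bearing cis-reporter constructs; mRNA readout by RT-PCR/CE fluorescence; bidirectional fit, DMSO baseline.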

[16] = ATG_FoxO_CIS: Attagene CIS-FACTORIAL HepG2 Assay for human Forkhead box O (FoxO) (AID 2282943); details: HepG2 Attagene cis-reporter, FoxO element, mRNA; actives raise or lower the signal
Summary of the method: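 HepG2 cells transiently transfected with cis-promoter-driven multiple reporter transcription units; 24 h after chemical dosing, reporter mRNA quantified by RT-PCR, fluorescent primer extension, HpaI digestion and capillary electrophoresis. Bidirectional fitting versus DMSO baseline.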

[17] = ATG_GLI_CIS: Attagene CIS-FACTORIAL HepG2 Assay for human Zinc Finger Protein GLI1 (AID 2282945); details: HepG2, Attagene cis-factorial reporter mRNA, GLI element; actives raise or lower the signal
Summary of the method: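 HepG2 cells transiently transfected with cis-promoter multiplexed reporter units report endogenous transcription factor activity. After 24 h chemical exposure, reporter mRNA was quantified by RT-PCR, 6-FAM labelling, HpaI digestion and capillary electrophoresis, with bidirectional fitting against DMSO.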

[18] = ATG_CRE_CIS: Attagene CIS-FACTORIAL HepG2 Assay for human cAMP Responsive Element (CRE) binding protein 3 (AID 2282926); details: HepG2 CRE cis-reporter, Attagene multiplexed mRNA; actives raise or lower the signal
Summary of the method: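 Induced reporter mRNA from a CRE cis element, measured in HepG2 among many multiplexed units at 24 h. Detection used RT-PCR plus capillary electrophoresis of fluorescent fragments; DMSO served as negative control.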

[19] = ATG_GATA_CIS: Attagene CIS-FACTORIAL HepG2 Assay for human GATA Binding Protein (AID 2282944); details: HepG2 GATA cis-element reporter, Attagene multiplex mRNA; actives raise or lower the signal
Summary of the method: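 DMSO serves as negative control and baseline for bidirectional fitting of reporter mRNA changes. HepG2 cells bearing transiently transfected cis-promoter reporters were exposed 24 h; transcripts detected via RT-PCR and capillary electrophoresis.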

[20] = ATG_ERE_CIS: Attagene CIS-FACTORIAL HepG2 Assay for Estrogen Response Element (ERE) (AID 2282940); details: HepG2 ERE cis-reporter, Attagene RNA transcript; actives raise or lower the signal
Summary of the method: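 HepG2, transient cis-reporter units, 24 h exposure. RNA isolated, oligo(dT) RT, reporter-specific PCR, FAM extension, HpaI cut, CE detection. Gain/loss-of-signal vs DMSO.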

Measured: AC50

O=C1CCCCCCCCCCCCCCO1
active: [2] 100 µM | [3] 181 µM | [4] 145 µM | [5] 46.2 µM | [8] 100 µM
not listed: [18] | [19] | [20]
inactive: all other assays above

COCCCOc1ccnc(CS(=O)c2nc3ccccc3[nH]2)c1C (stereo not given)
active: [4] 14.7 µM
not listed: [2] | [20]
inactive: all other assays above

C=CC(=O)OCCOCCOCC
not listed: [2] | [4] | [10] | [11] | [12] | [20]
inactive: all other assays above

CCCCCCCCCCCCCOS(=O)(=O)O
not listed: [2] | [5] | [8] | [11] | [13] | [20]
inactive: all other assays above

Nc1ccc(F)c([N+](=O)[O-])c1
not listed: [2] | [7] | [8] | [14] | [16] | [20]
inactive: all other assays above

CC(C)(C)NC(N)=O
not listed: [2] | [5] | [8]
inactive: all other assays above

CCCCc1ccc(N)cc1
active: [20] 29.6 µM
not listed: [2] | [5] | [8]
inactive: all other assays above

C=C(C)C(=O)NCCCN(C)C
not listed: [2] | [5] | [8] | [12] | [20]
inactive: all other assays above

CCc1c(C)cc(N)c(CC)c1N
active: [4] 79.3 µM
not listed: [2] | [8] | [11]
inactive: all other assays above

CCCCC[Si](OCC)(OCC)OCC
not listed: [2] | [19] | [20]
inactive: all other assays above

CC(C)(N)CO
not listed: [8] | [13] | [18] | [20]
inactive: all other assays above

O=c1cc(-c2ccccc2)oc2cc(O)cc(O)c12
active: [2] 3.31 µM | [3] 7.76 µM | [10] 25.9 µM
not listed: [4] | [5] | [18] | [20]
inactive: all other assays above

Nc1ccc(S(N)(=O)=O)cc1
not listed: [8] | [18] | [20]
inactive: all other assays above

Cc1ccc(S)cc1
active: [2] 34.4 µM | [3] 59.7 µM | [5] 119 µM | [7] 100 µM
not listed: [8] | [14] | [18]
inactive: all other assays above

CCCCCCCCC
active: [20] 63.2 µM
not listed: [4] | [8] | [18] | [19]
inactive: all other assays above

c1ccc2sc(SN(C3CCCCC3)C3CCCCC3)nc2c1
active: [2] 8.13 µM | [4] 49.1 µM | [5] 11.9 µM
not listed: [8] | [18]
inactive: all other assays above
